About 1,400 (93%) of roughly 1,500 compounds were called active. How the calls were made is not given here. So high a share suggests a set chosen from earlier hits. The list is a sample of the results. Potency and affinity values are given separately.

This assay can be described thus: growth suppression of beta-catenin-knockout colon cells, dose response, cell-based, HCT116, human colon tumor (AID 1045). The note with it: CellTiter-Glo, 60 h; series mostly up to 30 µM; viability: at the top concentration.
`c1ccc(-c2cc3n(c2)CCc2ccccc2-3)cc1`: the “viability” value was 80.8% (inactive).
Turning to `CC(C[N+](C)(C)C)OC(N)=O` (configuration not stated), the “viability” value is 94.6% (inactive).
For the compound `CC1CCN(CC(=O)N2c3ccccc3CCc3ccccc32)CC1`, the “viability” value was 91.3% (inactive).
The value for `O=C(CSc1nnc(-c2ccccc2Cl)o1)Oc1ccc(Br)cc1` was 102% (inactive); that for `Cc1ccc(C(=O)Nc2ccccc2C(=O)NC(C(=O)O)C(C)C)cc1` (configuration not stated) was 92.6% (inactive).
The value for `CCOC(=O)Nc1ccc(C)cc1Br` was 97.8% (inactive); that for `Cc1nn(C(=O)N2CCOCC2)c(C)c1C` was 93.1% (inactive); that for `O=S(=O)(NCCc1csc(-c2cccnc2)n1)c1ccc2c(c1)OCCO2` was 97.6% (inactive).
Next, `CCOc1ccccc1NC(=O)Cn1cnc2c(nnn2-c2cccc(OC)c2)c1=O`: 89.3% (inactive); `COCCn1c(=NC(=O)CSCC(=O)Nc2cc(C)on2)sc2cc(C(=O)OC)ccc21`: 114% (inactive); `CCOc1c(OC)ccc2c3c(c(=O)oc12)CCCC3`: 92.8% (inactive).
In the case of `CCOc1ccc(C2/C(=C(\O)c3c(C)[nH]c(C(=O)OC)c3C)C(=O)C(=O)N2CCN(C)C)cc1` (configuration not stated), the “viability” value was 101% (inactive).
The value for `COC(=O)c1cn(NC(=O)c2cc(OC)c(OC)c(OC)c2)c(=O)c2ccccc12` was 80% (inactive); that for `Cc1[nH]nc2c1C(c1ccsc1C)C(C#N)=C(N)O2` (configuration not stated) was 94.6% (inactive).
Next, `CC(C)CCCCCCNC(=S)Nc1ccc(S(=O)(=O)N2CCOCC2)cc1`: 83.6% (inactive); `CC(=O)c1c(C)nc(-c2ccc(Cl)cc2Cl)n1O`: 94.7% (inactive).
Next, `Cc1cc(NC(=O)CSc2nc(-c3cccnc3)ccc2C#N)no1`: 88.9% (inactive); `[N-]=[N+]=NC1C[C@H](n2ccc(=O)[nH]c2=O)O[C@@H]1CO` (some centres not stated): 97.4% (inactive); `COC(=O)c1cccc(N2C(=O)C(Cl)=C(N3CCOCC3)C2=O)c1`: 84.8% (inactive).
`CS(=O)(=O)c1nc(-c2cccs2)cc(C(F)(F)F)n1`: the “viability” value is 97.9% (inactive).
Consider `N#CC(c1ccc(Cl)nn1)c1ccc(Cl)cc1Cl` (configuration not stated), for which the “viability” value is 87% (inactive).
As to `CCCCN(C)C(=O)C1CCC(=O)N(c2cc(OC)c(OC)c(OC)c2)C1c1ccc(OC)cc1` (configuration not stated), the “viability” value is 100% (inactive).
The value for `COCCNC(=O)NC1(C(F)(F)F)Oc2ccc(Cl)cc2O1` (configuration not stated) was 90.1% (inactive); that for `O=C(NCc1ccc(F)cc1)C1C2C=CC3(CN(Cc4cccnc4)C(=O)C13)O2` (configuration not stated) was 99.1% (inactive).
Next, `COC(=O)c1ccc(/C=C(\C#N)C(=O)NC(C)c2ccccc2)cc1` (configuration not stated): 81.2% (inactive); `COC(=O)c1ccc(Oc2nc(C(N)=O)cc(-c3ccccc3)n2)cc1`: 89.1% (inactive).
Next, `CC(C)(C)c1ccc(CNc2ccc([N+](=O)[O-])cn2)cc1`: 87.2% (inactive).
Regarding `Cc1ccc(CNc2ccc(O)cc2)cc1`, the “viability” value was 89.3% (inactive).
For the compound `CCN(CCNC(=O)Nc1ccc(Cl)cc1)c1ccccc1`, the “viability” value is 99.3% (inactive).
In the case of `O=C(c1nnc(Cc2ccc(Cl)cc2)o1)N1CCc2ccccc2C1`, the “viability” value was 87.9% (inactive).
Next, `CN1CCN(c2nc(N3CCN(c4ccccc4)CC3)ncc2F)CC1`: 80.7% (inactive); `CNC(=O)C1C(=S)NC(N)=C(C#N)C1c1ccccc1` (configuration not stated): 81.2% (inactive).
The value for `CCC(Sc1nc2sc(C(=O)OC)c(C)c2c(=O)n1N)C(=O)N(CC)CC` (configuration not stated) was 98.7% (inactive); that for `Cc1cc(NS(=O)(=O)c2ccccc2)cc(Cl)c1O` was 94.8% (inactive); that for `O=C(NNc1nc2cc3c(cc2s1)OCO3)c1cccc(F)c1` was 91% (inactive).
The value for `COc1ccc(C(=O)OC2CCN(c3ncc(C(F)(F)F)cc3Cl)CC2)cc1` was 92.8% (inactive); that for `COc1ccc(CCN2C(=O)CN(Cc3ccccc3)CC2=O)cc1OC` was 86.4% (inactive); that for `O=C(NCCOc1ccccc1)C(c1ccccc1)c1ccccc1` was 101% (inactive).
Regarding `Cc1cc2ncn(C(=O)N3CCC(C)CC3)c2cc1C`, the “viability” value is 96.2% (inactive).
The value for `COC(C)(C)[C@H](O)COc1c2ccoc2cc2oc(=O)ccc12` was 96.7% (inactive); that for `CCOC(=O)c1[nH]c2ccc(OC)cc2c1NC(=S)N1CCN(c2ccccc2)CC1` was 93.1% (inactive).
Next, `Oc1ccc(C=Nc2ccc3ncccc3c2)c(O)c1`: 82.3% (inactive).
Next, `CCN(CC)S(=O)(=O)c1ccc(-c2nnc(SCc3nnc(-c4ccccc4)o3)o2)cc1`: 81.1% (inactive); `O=C(Nc1cccc(C(F)(F)F)c1)C12CC3CC(CC(C3)C1)C2`: 91.7% (inactive).
Turning to `CN(C)c1nn(C(=O)Nc2cccc(C(F)(F)F)c2)cc1-c1ccccc1`, the “viability” value is 82.9% (inactive).
Next, `CCCCCn1c(Sc2ccccc2)nc2c1c(=O)[nH]c(=O)n2C`: 83.4% (inactive); `CC(C(=O)NC(=O)NCc1ccccc1)N1C(=O)c2ccccc2C1=O` (configuration not stated): 107% (inactive); `Cc1cc(NC(=O)Cn2c(=O)n(Cc3ccccc3)c(=O)c3ccccc32)no1`: 83.5% (inactive).
With `Cc1cc(Cl)ccc1N=c1ssnc1Cl`, the “viability” value is 91.1% (inactive).
Next, `CCN(CC)C(=O)CCCOc1ccc(Cl)cc1Cl`: 83% (inactive); `O=C(Nc1cccc2ccccc12)N1CCN(Cc2ccc3c(c2)OCO3)CC1`: 96.3% (inactive); `COc1ccc(C(C)=O)cc1CSc1nc2ccccc2o1`: 96.2% (inactive).
In the case of `CCOC(=O)C1=C(C)NC(=S)N(C(C)=O)C1c1ccc(Cl)cc1` (configuration not stated), the “viability” value is 82.2% (inactive).
Next, `Cc1cc(C)c2c(=O)n(CC(=O)N3CCC(Cc4ccccc4)CC3)sc2n1`: 80.1% (inactive).
The value for `Cc1sc2c(=O)n3c(nc2c1C(=O)NCCCN1CCOCC1)CCCCC3` was 97.5% (inactive); that for `CCCCNS(=O)(=O)c1ccc2nc(-c3cccnc3)cc(C(=O)NC3CC3)c2c1` was 92.2% (inactive); that for `O=C(NCc1ccccn1)c1c(O)c2cccc3c2n(c1=O)CC3` was 97.4% (inactive).
Next, `CNC(=S)N/N=C(\C)c1ccc(N2CCOCC2)cc1`: 91.4% (inactive); `COc1cccc(OCC(=O)NN=C2c3ccccc3-c3ccccc32)c1`: 97% (inactive); `O=C(CSc1ncnc2c1nnn2-c1ccc(F)cc1)NCC1CCCO1` (configuration not stated): 84% (inactive).
For the compound `Cc1cc(NC(=O)c2sc(Nc3cccc(C(F)(F)F)c3)nc2N)no1`, the “viability” value was 88.3% (inactive).
Regarding `COc1ccc(Nc2oc(COc3ccc(Cl)cc3)nc2C#N)cc1`, the “viability” value was 84.1% (inactive).
Next, `CCCn1c(SCC(=O)c2ccc3c(c2)NC(=O)CO3)nc2ccccc21`: 82.9% (inactive); `C=CCNc1nc(Nc2ccc(-c3nc4ccccc4o3)cc2)nc(N2CCOCC2)n1`: 93.2% (inactive); `CCOC(=O)c1c(C2COc3ccccc3O2)csc1NC(=O)c1ccccc1` (configuration not stated): 87.7% (inactive).
Next, `O=C(CCNc1cc(Cl)cc(Cl)c1)c1ccco1`: 87.6% (inactive); `O=C(NCc1ccc2c(c1)OCO2)c1ccc2c(c1)C(=O)N(CC1CCCO1)C2=O` (configuration not stated): 105% (inactive).
Next, `COC(=O)COc1ccc(S(=O)(=O)NCc2ccncc2)cc1`: 96.7% (inactive).
For `C=CCNC(=O)c1ccccc1NC(=O)c1ccccc1C`, the “viability” value was 101% (inactive).
Next, `CCOc1ccc(N(CC(=O)NC2CCCCCC2)S(=O)(=O)c2c(C)noc2C)cc1`: 101% (inactive); `Nc1c(NCCN2CCOCC2)c2ccccc2oc1=O`: 85.6% (inactive); `COc1cccc2cc(C(=O)N(C)C)c(=O)oc12`: 92.8% (inactive).

As a reminder, the viability is a read-out of living cells in per cent, often relative to untreated cells.

The record behind these values is PubChem BioAssay AID1045 (SRMLSC, 2008).
